# Measurements taken from PubChem BioAssay AID1159580 (chemical genetic matrix, 2015).
# Screen size: about 5,500 compounds; about 2,000 (36%) were called active. Roughly 18% stayed inconclusive and do not appear here. The list shows a part of the results. Unmarked numbers belong to inactive results. No stated cut-off is given here; in the data, active means normalized growth mostly below about 0.91 (no sharp cut-off); inconclusive means no clear call, values can overlap the other calls; inactive means mostly above about 0.92.
# Assay: chemical genetic growth profiling, strain panel (AID 1159580);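 further: tested at 20 µM; growth read once vehicle control cultures reached saturation at 30 °C; 1 = growth at the plate median or of vehicle wells; lower values mean less growth of the strain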
# Details: S. cerevisiae deletion strains, growth OD
# [1] = locus YAL013W, strain DEP1, hits give low values
# [2] = locus YBR229C, strain ROT2, hits give low values
# [3] = locus YCL061C, strain MRC1, hits give low values
# [4] = locus YDL101C, strain DUN1, hits give low values
# [5] = locus YDL134C, strain PPH21, hits give low values
# [6] = locus YDR150W, strain NUM1, hits give low values
# [7] = locus YEL061C, strain CIN8, hits give low values
# [8] = locus YGR078C, strain PAC10, hits give low values
# [9] = locus YHR030C, strain SLT2, hits give low values
# [10] = locus YHR087W, strain rtc3, hits give low values
# [11] = locus YJR043C, strain POL32, hits give low values
# [12] = locus YJR075W, strain HOC1, hits give low values
# [13] = locus YKL190W, strain CNB1, hits give low values
# [14] = locus YLR039C, strain RIC1, hits give low values
# [15] = locus YLR058C, strain SHM2 (second series), hits give low values
# [16] = locus YLR085C, strain ARP6, hits give low values
# [17] = locus YLR262C, strain YPT6, hits give low values
# [18] = locus YML094W, strain GIM5, hits give low values
# [19] = locus YMR219W, strain ESC1, hits give low values
# [20] = locus YMR263W, strain SAP30, hits give low values
# [21] = locus YNL128W, strain TEP1, hits give low values
# [22] = locus YNL153C, strain GIM3, hits give low values
# [23] = locus YNL298W, strain CLA4 (second series), hits give low values
# [24] = locus YNL322C, strain KRE1, hits give low values
# [25] = locus YNR030W, strain Alg12, hits give low values
# [26] = locus YPL055C, strain LGE1, hits give low values
# [27] = locus YPL241C, strain CIN2, hits give low values
# [28] = locus YPR135W, strain CTF4, hits give low values
# [29] = locus YAR019C, strain CDC15, hits give low values
# [30] = locus YBL105C, strain PKC1, hits give low values
# [31] = locus YBR135W, strain CKS1, hits give low values
# [32] = locus YBR136W, strain MEC1, hits give low values
# [33] = locus YBR160W, strain CDC28, hits give low values
# [34] = locus YDL017W, strain CDC7, hits give low values
# [35] = locus YDL028C, strain MPS1, hits give low values
# [36] = locus YDL108W, strain KIN28, hits give low values
# [37] = locus YDL132W, strain cdc53, hits give low values
# [38] = locus YDL214C, strain PRR2, hits give low values
# [39] = locus YDR052C, strain DBF4, hits give low values
# [40] = locus YDR054C, strain cdc34, hits give low values
# [41] = locus YDR226W, strain ADK1, hits give low values
# [42] = locus YDR477W, strain SNF1, hits give low values
# [43] = locus YER123W, strain YCK3, hits give low values
# [44] = locus YER133W, strain GLC7, hits give low values
# [45] = locus YFL009W, strain cdc4, hits give low values
# [46] = locus YFL029C, strain CAK1, hits give low values
# [47] = locus YFR003C, strain YPI1, hits give low values
# [48] = locus YFR019W, strain FAB1, hits give low values
# [49] = locus YFR028C, strain CDC14, hits give low values
# [50] = locus YGR040W, strain KSS1, hits give low values
# [51] = locus YGR052W, strain FMP48, hits give low values
# [52] = locus YGR092W, strain DBF2, hits give low values
# [53] = locus YHR079C, strain IRE1, hits give low values
# [54] = locus YHR082C, strain KSP1, hits give low values
# [55] = locus YHR205W, strain SCH9, hits give low values
# [56] = locus YIL147C, strain SLN1, hits give low values
# [57] = locus YJL095W, strain BCK1, hits give low values
# [58] = locus YJL128C, strain PBS2, hits give low values
# [59] = locus YJL157C, strain FAR1, hits give low values
# [60] = locus YJR016C, strain ILV3, hits give low values
# [61] = locus YJR066W, strain TOR1 (second series), hits give low values
# [62] = locus YJR066W, strain TOR1, hits give low values
# [63] = locus YKL048C, strain ELM1, hits give low values
# [64] = locus YKL067W, strain YNK1, hits give low values
# [65] = locus YKL101W, strain HSL1, hits give low values
# [66] = locus YKL193C, strain SDS22, hits give low values
# [67] = locus YKL203C, strain TOR2, hits give low values
# [68] = locus YLR113W, strain HOG1, hits give low values
# [69] = locus YLR133W, strain CKI1, hits give low values
# [70] = locus YLR403W, strain SFP1, hits give low values
# [71] = locus YML070W, strain DAK1, hits give low values
# [72] = locus YMR001C, strain CDC5, hits give low values
# [73] = locus YMR205C, strain PFK2 (second series), hits give low values
# [74] = locus YMR277W, strain FCP1, hits give low values
# [75] = locus YNL006W, strain LST8, hits give low values
# [76] = locus YNL020C, strain ARK1, hits give low values
# [77] = locus YNL161W, strain CBK1, hits give low values
# [78] = locus YNL183C, strain NPR1, hits give low values
# [79] = locus YNL207W, strain RIO2, hits give low values
# [80] = locus YNL222W, strain SSU72, hits give low values
# [81] = locus YNL307C, strain MCK1 (second series), hits give low values
# [82] = locus YOL078W, strain AVO1, hits give low values
# [83] = locus YOL136C, strain PFK27, hits give low values
# [84] = locus YOR061W, strain CKA2, hits give low values
# [85] = locus YOR119C, strain RIO1, hits give low values
# [86] = locus YOR231W, strain MKK1, hits give low values
# [87] = locus YOR329C, strain SCD5, hits give low values
# [88] = locus YPL031C, strain PHO85, hits give low values
# [89] = locus YPL153C, strain RAD53, hits give low values
# [90] = locus YPL204W, strain HRR25, hits give low values
# [91] = locus YPL209C, strain IPL1, hits give low values
# [92] = locus YPL256C, strain CLN2, hits give low values
# [93] = locus YPR025C, strain CCL1, hits give low values
# [94] = locus YPR106W, strain ISR1, hits give low values
# [95] = locus YPR111W, strain DBF20, hits give low values
# [96] = strain NNK1, hits give low values
# [97] = strain TSCII, hits give low values
smiles,measurement,setting,value
Cc1onc(-c2c(Cl)cccc2Cl)c1C(=O)N1CCN(c2ncnc3scc(-c4ccccc4)c23)CC1,normalized growth,[1],0.97
same,normalized growth,[2],1
same,normalized growth,[3],0.994
same,normalized growth,[4],0.979
same,normalized growth,[5],1
same,normalized growth,[6],0.94
same,normalized growth,[7],1.02
same,normalized growth,[8],1
same,normalized growth,[9],0.942
same,normalized growth,[10],1.01
same,normalized growth,[11],0.977
same,normalized growth,[12],0.997
same,normalized growth,[13],1.01
same,normalized growth,[14],0.937
same,normalized growth,[15],1.01
same,normalized growth,[16],1.01
same,normalized growth,[17],0.962
same,normalized growth,[18],1.01
same,normalized growth,[19],1.01
same,normalized growth,[20],0.967
same,normalized growth,[21],1.01
same,normalized growth,[22],0.999
same,normalized growth,[23],1.02
same,normalized growth,[24],1.01
same,normalized growth,[25],1.01
same,normalized growth,[26],1.02
same,normalized growth,[27],1.01
same,normalized growth,[28],0.923
Cc1csc2c(N3CCN(C(=S)Nc4ccc(C(F)(F)F)cc4)CC3)ncnc12,normalized growth,[29],0.985
same,normalized growth,[30],0.989
same,normalized growth,[31],0.981
same,normalized growth,[32],0.982
same,normalized growth,[33],0.979
same,normalized growth,[34],0.992
same,normalized growth,[35],0.981
same,normalized growth,[4],0.988
same,normalized growth,[36],0.99
same,normalized growth,[37],0.998
same,normalized growth,[38],0.956
same,normalized growth,[39],0.999
same,normalized growth,[40],0.997
same,normalized growth,[41],0.997
same,normalized growth,[42],0.983
same,normalized growth,[43],0.937
same,normalized growth,[44],0.974
same,normalized growth,[45],0.992
same,normalized growth,[46],0.991
same,normalized growth,[47],0.992
same,normalized growth,[48],0.965
same,normalized growth,[49],0.978
same,normalized growth,[50],0.959
same,normalized growth,[51],1.02
same,normalized growth,[52],0.972
same,normalized growth,[9],0.979
same,normalized growth,[53],0.991
same,normalized growth,[54],1.04
same,normalized growth,[55],0.919
same,normalized growth,[56],0.992
same,normalized growth,[57],0.982
same,normalized growth,[58],0.96
same,normalized growth,[59],0.944
same,normalized growth,[60],0.993
same,normalized growth,[61],0.928
same,normalized growth,[62],1.06
same,normalized growth,[63],0.965
same,normalized growth,[64],0.963
same,normalized growth,[65],0.944
same,normalized growth,[66],0.986
same,normalized growth,[67],1.03
same,normalized growth,[68],0.826 (active)
same,normalized growth,[69],0.959
same,normalized growth,[70],0.956
same,normalized growth,[71],0.924
same,normalized growth,[72],1
same,normalized growth,[73],0.949
same,normalized growth,[74],0.987
same,normalized growth,[75],0.988
same,normalized growth,[76],0.956
same,normalized growth,[77],0.98
same,normalized growth,[78],0.996
same,normalized growth,[79],0.978
same,normalized growth,[80],0.991
same,normalized growth,[81],0.937
same,normalized growth,[82],0.992
same,normalized growth,[83],0.922
same,normalized growth,[84],0.964
same,normalized growth,[85],1.03
same,normalized growth,[86],0.928
same,normalized growth,[87],0.986
same,normalized growth,[88],0.986
same,normalized growth,[89],0.979
same,normalized growth,[90],0.941
same,normalized growth,[91],0.984
same,normalized growth,[92],0.942
same,normalized growth,[93],0.982
same,normalized growth,[94],0.975
same,normalized growth,[95],0.977
same,normalized growth,[96],0.967
same,normalized growth,[97],0.992
COc1ccccc1C1CCN(c2ncnc3scc(-c4ccccc4)c23)CC1,normalized growth,[1],1
same,normalized growth,[2],1.01
same,normalized growth,[3],1
same,normalized growth,[4],1.04
same,normalized growth,[5],0.994
same,normalized growth,[6],1.05
same,normalized growth,[7],1
same,normalized growth,[8],1.01
same,normalized growth,"locus YGR229C, strain SMI1, hits give low values",1.01
same,normalized growth,[9],1.03
same,normalized growth,[10],0.976
same,normalized growth,[11],1.01
same,normalized growth,[12],1.01
same,normalized growth,[13],1
same,normalized growth,[14],1.02
same,normalized growth,[15],0.984
same,normalized growth,[16],1.03
same,normalized growth,[17],1.01
same,normalized growth,[18],0.992
same,normalized growth,[19],0.996
same,normalized growth,[20],1.02
same,normalized growth,[21],1.02
same,normalized growth,[22],1.01
same,normalized growth,[23],0.994
same,normalized growth,[24],0.992
same,normalized growth,[25],1
same,normalized growth,[26],0.987
same,normalized growth,[27],1.04
same,normalized growth,[28],1.02
Cc1csc2ncnc(N3CCN(C(=S)Nc4ccc(C(F)(F)F)cc4)CC3)c12,normalized growth,[29],0.995
same,normalized growth,[30],0.987
same,normalized growth,[31],0.985
same,normalized growth,[32],1
same,normalized growth,[33],0.998
same,normalized growth,[34],1
same,normalized growth,[35],0.996
same,normalized growth,[4],0.985
same,normalized growth,[36],0.993
same,normalized growth,[37],0.996
same,normalized growth,[38],0.945
same,normalized growth,[39],1
same,normalized growth,[40],0.965
same,normalized growth,[41],0.994
same,normalized growth,[42],0.999
same,normalized growth,[43],0.926
same,normalized growth,[44],0.964
same,normalized growth,[45],0.99
same,normalized growth,[46],0.983
same,normalized growth,[47],0.996
same,normalized growth,[48],0.958
same,normalized growth,[49],0.993
same,normalized growth,[50],0.978
same,normalized growth,[51],0.999
same,normalized growth,[52],0.922
same,normalized growth,[9],0.919
same,normalized growth,[53],0.982
same,normalized growth,[54],1.02
same,normalized growth,[55],0.908
same,normalized growth,[56],1.01
same,normalized growth,[57],0.938
same,normalized growth,[58],0.92
same,normalized growth,[59],0.942
same,normalized growth,[60],0.995
same,normalized growth,[61],0.908
same,normalized growth,[62],1.02
same,normalized growth,[63],0.979
same,normalized growth,[64],0.968
same,normalized growth,[65],0.959
same,normalized growth,[66],0.996
same,normalized growth,[67],1.01
same,normalized growth,[68],0.816 (active)
same,normalized growth,[69],0.95
same,normalized growth,[70],0.955
same,normalized growth,[71],0.94
same,normalized growth,[72],0.999
same,normalized growth,[73],0.954
same,normalized growth,[74],0.986
same,normalized growth,[75],0.989
same,normalized growth,[76],0.949
same,normalized growth,[77],0.997
same,normalized growth,[78],0.987
same,normalized growth,[79],0.991
same,normalized growth,[80],0.986
same,normalized growth,[81],0.958
same,normalized growth,[82],0.989
same,normalized growth,[83],0.933
same,normalized growth,[84],0.94
same,normalized growth,[85],1.01
same,normalized growth,[86],0.909
same,normalized growth,[87],0.998
same,normalized growth,[88],0.982
same,normalized growth,[89],0.932
same,normalized growth,[90],0.963
same,normalized growth,[91],0.977
same,normalized growth,[92],0.91
same,normalized growth,[93],0.984
same,normalized growth,[94],0.979
same,normalized growth,[95],0.978
same,normalized growth,[96],0.988
same,normalized growth,[97],1
